About 79,000 compounds went through this panel and 15% of them were active in at least one assay; those are over-represented in the sample as a whole. Calls of active or inactive are those of the source. Rule as the data show it: active = growth inhibition above about 70%; inactive = the rest.
Tests used:
[1] = NCI Yeast Anticancer Drug Screen. Data for the rad52 strain (AID 147);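 also: 0% = growth of vehicle-treated control cultures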; settings: S. cerevisiae rad52 mutant growth inhibition, stronger effect = higher value
How it was run: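 Compounds are applied to a genetically defined yeast strain lacking normal DNA damage repair, and inhibition of growth is expressed relative to cultures given vehicle only.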

[2] = NCI Yeast Anticancer Drug Screen. Data for the wt1 strain (AID 149);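 also: 0% = growth of vehicle-treated wt1 cultures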; settings: S. cerevisiae wt1 strain (SPY 50644) growth inhibition, stronger effect = higher value
How it was run: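 wt1 strain grown with compound or vehicle; inhibition taken from the growth difference.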

[3] = NCI Yeast Anticancer Drug Screen. Data for the rad50EPP+ strain (AID 151);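 also: 0% = growth of vehicle-treated control cultures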; settings: S. cerevisiae rad50 mutant strain, stronger effect = higher value
How it was run: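 Compounds were applied to the rad50EPP+ yeast strain, which bears a defined DNA repair alteration, and growth inhibition was determined relative to vehicle-treated cultures.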

[4] = NCI Yeast Anticancer Drug Screen. Data for the mgt1 strain (AID 153); settings: S. cerevisiae mgt1 mutant growth inhibition, stronger effect = higher value
How it was run: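 Strain: mgt1 yeast, one of a set carrying defined DNA damage repair or cell cycle control alterations. Compound-treated growth compared with vehicle.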

[5] = NCI Yeast Anticancer Drug Screen. Data for the rad50 strain (AID 155);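 also: 0% = growth of vehicle-only cultures of the same strain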; settings: S. cerevisiae rad50 strain growth inhibition, stronger effect = higher value
How it was run: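 DNA repair mutant yeast, compound exposure, growth read-out; inhibition is taken relative to vehicle.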

[6] = NCI Yeast Anticancer Drug Screen. Data for the mec2-1 strain (AID 157); settings: S. cerevisiae mec2-1 strain, stronger effect = higher value
How it was run: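 Strain: mec2-1 (DNA repair/cell cycle alteration). Compound exposure, then growth measured; inhibition expressed relative to vehicle.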

[7] = NCI Yeast Anticancer Drug Screen. Data for the rad14 strain (AID 159);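 also: 0% = growth of vehicle-treated control cultures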; settings: S. cerevisiae rad14 strain growth inhibition, stronger effect = higher value
How it was run: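 DNA repair-defective yeast, compound-exposed; % growth inhibition derived by comparison with vehicle-treated controls.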

[8] = NCI Yeast Anticancer Drug Screen. Data for the sgs1 mgt1 strain (AID 161);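 also: 0% = growth of cultures given vehicle only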; settings: S. cerevisiae sgs1 mgt1 strain, stronger effect = higher value
How it was run: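 Genetically altered yeast, compound exposure, growth inhibition relative to vehicle.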

[9] = NCI Yeast Anticancer Drug Screen. Data for the CLN2oe strain (AID 163);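 also: 0% = growth of vehicle-only control cultures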; settings: S. cerevisiae CLN2oe strain, stronger effect = higher value
How it was run: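 Growth of a genetically modified yeast strain is measured after compound exposure and compared with cultures given vehicle alone.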

[10] = NCI Yeast Anticancer Drug Screen. Data for the cln2 rad14 strain (AID 165);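 also: 0% = growth equal to vehicle treated cultures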; settings: S. cerevisiae cln2 rad14 strain, stronger effect = higher value
How it was run: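 Compounds are applied to the cln2 rad14 yeast strain, and growth is then compared with that of vehicle-treated cultures to give inhibition.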

[11] = NCI Yeast Anticancer Drug Screen. Data for the bub3 strain (AID 167); settings: S. cerevisiae bub3 mutant strain, stronger effect = higher value
How it was run: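 In this screen, a yeast mutant lacking normal mitotic checkpoint function is challenged with compound. Relative growth versus vehicle gives the inhibition value.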

[12] = NCI Yeast Anticancer Drug Screen. Data for the wt2 strain (AID 169);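 also: 0% = growth of vehicle-treated yeast cultures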; settings: S. cerevisiae wt2 strain growth inhibition, stronger effect = higher value
How it was run: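 This strain belongs to a panel of yeast strains with defined genetic alterations in DNA damage repair or cell cycle control. Compounds are applied, and growth inhibition is measured against vehicle-treated cultures.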

[13] = NCI Yeast Anticancer Drug Screen. Data for the sgs1 strain (AID 173);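 also: 0% = growth of vehicle-only control cultures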; settings: S. cerevisiae sgs1 mutant, stronger effect = higher value
How it was run: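 Growth of a yeast strain bearing a defined genetic alteration is measured after compound treatment. Inhibition is expressed relative to vehicle-only controls.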

[14] = NCI Yeast Anticancer Drug Screen. Data for the mlh1 rad18 strain (AID 175); settings: S. cerevisiae mlh1 rad18 strain growth inhibition, stronger effect = higher value
How it was run: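 Read-out is yeast growth inhibition, calculated against vehicle-only controls. The compound was applied to a strain engineered with DNA damage repair alterations.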

[15] = NCI Yeast Anticancer Drug Screen. Data for the rad18 strain (AID 177); settings: S. cerevisiae rad18 mutant growth inhibition, stronger effect = higher value
How it was run: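 Growth of the mutant yeast strain after compound exposure, normalised to vehicle-only cultures.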

[16] = at 5.0 µM (retest, dose inferred, filed as 0.5)
[17] = at 50.0 µM (retest, dose inferred, filed as 5.0)

Measured: growth inhibition

CSc1nc(C)c(CCOC(C)=O)c(N=P(c2ccccc2)(c2ccccc2)c2ccccc2)n1
active: [1]; at 100.0 µM 92% | [2]; at 100.0 µM 92% | [4]; at 100.0 µM 90% | [5]; at 50.0 µM 92.2% | [5]; at 100.0 µM 90% | [6]; at 50.0 µM 94.3% | [6]; at 100.0 µM 90% | [7]; at 100.0 µM 87% | [8]; at 50.0 µM 96.5% | [9]; at 100.0 µM 77% | [10]; [17] 86% | [10]; at 50.0 µM 74.8% | [11]; [17] 93% | [11]; at 50.0 µM 95.6% | [11]; at 100.0 µM 92% | [12]; at 100.0 µM 92% | [13]; at 100.0 µM 93% | [14]; at 50.0 µM 94.6% | [15]; at 100.0 µM 91%
inactive: [1]; at 1.2 µM 10% | [1]; at 3.7 µM 4% | [1]; at 11.0 µM -3% | [1]; at 33.0 µM -9% | [2]; at 1.2 µM 9% | [2]; at 3.7 µM 5% | [2]; at 11.0 µM -2% | [2]; at 33.0 µM -3% | [3]; at 1.2 µM 12% | [3]; at 3.7 µM 5% | [3]; at 11.0 µM 1% | [3]; at 33.0 µM 1% | [3]; at 100.0 µM 13% | [4]; at 1.2 µM 10% | [4]; at 3.7 µM 2% | [4]; at 11.0 µM -2% | [4]; at 33.0 µM -15% | [5]; at 1.2 µM 7% | [5]; at 3.7 µM -8% | [5]; [16] 16% | [5]; at 11.0 µM -21% | [5]; at 33.0 µM -1% | [5]; [17] 42% | [6]; at 1.2 µM 12% | [6]; at 3.7 µM 8% | [6]; [16] -14% | [6]; at 11.0 µM 1% | [6]; at 33.0 µM 1% | [6]; [17] 3% | [7]; at 1.2 µM 9% | [7]; at 3.7 µM 2% | [7]; at 11.0 µM -4% | [7]; at 33.0 µM -5% | [8]; [16] -2% | [8]; [17] 22% | [9]; at 1.2 µM 18% | [9]; at 3.7 µM 10% | [9]; at 11.0 µM 0% | [9]; at 33.0 µM 3% | [10]; [16] 3% | [11]; at 1.2 µM 4% | [11]; at 3.7 µM 6% | [11]; [16] 10% | [11]; at 11.0 µM 3% | [11]; at 33.0 µM 3% | [12]; at 1.2 µM 10% | [12]; at 3.7 µM 3% | [12]; at 11.0 µM -4% | [12]; at 33.0 µM -1% | [13]; at 1.2 µM 7% | [13]; at 3.7 µM 3% | [13]; at 11.0 µM -4% | [13]; at 33.0 µM -2% | [14]; [16] 0% | [14]; [17] 23% | [15]; at 1.2 µM 16% | [15]; at 3.7 µM 12% | [15]; at 11.0 µM 4% | [15]; at 33.0 µM 3%
